Consider 11 compounds from PubChem BioAssay (EPA / NIEHS).

A short description of test [1]: CCTE_Shafer_MEA_acute_spike_number: CCTE's Neural Acute Assay for Total Number of Spikes, Shafer Lab (AID 2284008). The gist of the method: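 Rat cortical cultures, DIV 13/15, 37 C. 40 min baseline rec, cpd 0.03-40 uM, 40 min post-dose rec. Band-pass 300-5000 Hz, spike threshold 8x rms; % change in spike count per well, DMSO neg ctrl, loss-of-signal fit.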
Test [2] is described as follows: CCTE_Harrill_HTTr_CellCount_MCF7: CCTE's Cell Proliferation Assessment for the High-Throughput Transcriptomics (HTTr) Platform, Harrill Lab (AID 2284012; active means hit-call score of the fitted dose curve at least 0.9, where 1 is the maximum;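 further: count of Hoechst-stained nuclei per well by high-content imaging in MCF-7 cells; cells exposed to compound for six hours; intended direction is loss of nuclei count meaning fewer cells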). The gist of the method:
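Readout: Hoechst nuclear count by high-content imaging. MCF-7, 8-point dilution series, 6 h exposure. Bidirectional fit vs DMSO baseline.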

A short description of test [3]: CCTE_Shafer_MEA_acute_burst_number: CCTE's Neural Acute Assay for Single-Electrode Bursts, Shafer Lab (AID 2284013). The essentials:
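Burst totals were derived with adaptive spike detection (8x rms threshold) on filtered signals from rat cortical cultures; change relative to pre-treatment baseline after 40-min compound exposure (0.03-40 uM) was fitted in the negative direction against DMSO.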

Test [4] can be described thus: CCTE_Shafer_MEA_acute_burst_duration_mean: CCTE's Neural Acute Assay for Mean Burst Duration, Shafer Lab (AID 2284014).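 Further: hits are decreases in mean burst duration relative to DMSO controls.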 The essentials:
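Acute exposure of mature rat cortical networks (DIV 13 or 15) grown on microelectrode arrays to 0.03-40 uM compound. Mean burst duration compared with the 40-min pre-dose baseline over a 40-min post-dose recording at 37 C.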

A short description of test [5]: CCTE_Shafer_MEA_acute_per_burst_spike_number_mean: CCTE's Neural Acute Assay for Average Number of Spikes Per Burst, Shafer Lab (AID 2284015).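 Further: hits are decreases in mean spikes per burst versus baseline.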 The gist of the method:
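Rat primary cortical neurons on 48-well MEAs (DIV 13 or 15) were treated with 0.03-40 uM compound at 37 C. Mean spikes per burst over 40 min were recorded before and after exposure and expressed as percent change from baseline, relative to DMSO.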

Test [6] in a line: CCTE_Shafer_MEA_acute_interburst_interval_mean: CCTE's Neural Acute Assay for Mean Interburst Interval, Shafer Lab (AID 2284016).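 Further: percent change of mean interburst interval versus each well's own pre-dose baseline; curves fitted for decrease in interburst interval relative to DMSO.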 The essentials:
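Rat primary cortical neurons on 48-well MEAs at DIV 13 or 15 were exposed acutely to 0.03-40 uM. Spikes detected at 8x rms noise, 37 C. Mean interburst interval from 40 min recordings expressed as percent change from 40 min pre-treatment baseline.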

Test [7] can be described thus: CCTE_Shafer_MEA_acute_burst_percentage_mean: CCTE's Neural Acute Assay for Percentage of Spikes in a Burst, Shafer Lab (AID 2284017). The essentials: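 Primary rat cortical neurons on 48-well MEA plates, treated on DIV 13 or 15 at 0.03-40 uM. Spikes detected at 8x rms noise at 37C; percent change from 40-min baseline to 40-min post-dose recording, fitted versus DMSO.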

Test [8] can be described thus: CCTE_Shafer_MEA_acute_burst_percentage_std: CCTE's Neural Acute Assay for Standard Deviation of Burst Percentage, Shafer Lab (AID 2284018).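 Further: fitted in the negative direction so actives lower burst percentage SD.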 The gist of the method:
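Primary rat cortical neurons on 16-electrode MEA wells were recorded 40 min at baseline (DIV 13 or 15), then 40 min after compound (0.03-40 uM), at 37 C. Well value is SD across electrodes of spikes-in-bursts/total spikes; endpoint is percent change, DMSO-referenced.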

Test [9] can be described thus: CCTE_Shafer_MEA_acute_per_network_burst_spike_number_mean: CCTE's Neural Acute Assay for Average Number of Spikes in a Network Burst, Shafer Lab (AID 2284019). The essentials:
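Acute exposure of rat primary cortical networks (DIV 13/15) on MEAs; adaptive spike detection at 8x rms noise, 37 C. Percent change in spikes per network burst after 40 min with compound (0.03-40 uM), negative direction vs DMSO.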

Test [10] in a line: CCTE_Shafer_MEA_acute_per_network_burst_spike_number_std: CCTE's Neural Acute Assay for Standard Deviation of Number of Spikes in a Network Burst, Shafer Lab (AID 2284020).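 Further: fitted for decrease in spike-number SD versus DMSO so actives lower it.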 The essentials:
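Acute MEA exposure, rat cortical neurons, 0.03-40 uM. Per-well % change versus own baseline; DMSO as negative control.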

A short description of test [11]: CCTE_Shafer_MEA_acute_per_network_burst_electrodes_number_mean: CCTE's Neural Acute Assay for Mean Number of Electrodes in a Network Burst, Shafer Lab (AID 2284021).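 Further: curves fitted for decreases only so hits reduce electrodes per burst.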 The gist of the method: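 Readout: % change in mean electrodes active per network burst, post- vs pre-treatment, each well. Spikes detected at 8x rms noise after 300-5000 Hz band-pass; rat cortical cultures, DIV 13/15, compounds 0.03-40 uM, DMSO baseline.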

A short description of test [12]: CCTE_Shafer_MEA_acute_network_burst_percentage: CCTE's Neural Acute Assay for Percentage of Network Bursts, Shafer Lab (AID 2284022).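 Further: curves fitted for loss so actives lower network burst percentage.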 The essentials: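 Rat cortical cultures, DIV 13/15; 20 min equilibration, 40 min baseline, compound 0.03-40 uM, 40 min recording, 37 C. Spikes: 300-5000 Hz band-pass, threshold 8x rms noise. Readout: % change in network-burst spike fraction; loss direction vs DMSO.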

Test [13] can be described thus: CCTE_Shafer_MEA_acute_cross_correlation_area: CCTE's Neural Acute Assay for Area of Cross Correlation, Shafer Lab (AID 2284024).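 Further: area under pooled inter-electrode spike cross-correlation near zero lag as percent change from own baseline; curves fitted for loss of cross-correlation area so actives lower synchrony.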 The gist of the method:
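Rat cortical cultures, DIV 13/15, MEA; spikes detected at 8x rms noise (300-5000 Hz band-pass). Compound 0.03-40 uM, ≥3 wells each. Readout: % change in pooled inter-electrode cross-correlation area vs own baseline; DMSO negative control.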

Test [14] can be described thus: CCTE_Harrill_HTTr_Apoptosis_MCF7: CCTE's 6-hour Apoptosis Assessment for the High-Throughput Transcriptomics (HTTr) Platform, in MCF-7 cells cultured in DMEM + 10% fetal bovine serum, Harrill Lab (AID 2284011). The gist of the method:
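Read-out: CellEvent Caspase 3/7 Green signal by high content imaging, gain-of-signal indicating apoptosis. MCF-7 cells, DMEM + 10% FBS, eight-point dilution series, 6 h exposure. Curves fitted bidirectionally relative to DMSO negative control.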

For test [15], the target named is Nucleoli Translocation, AR (gene 367) (UniProt P10275). Kind of test: UPITT_HCI_U2OS_AR_TIF2_Nucleoli_Antagonist: University of Pittsburgh U2OS Androgen Receptor-Transcriptional Intermediary Factor 2 (AR-TIF2) Antagonism High Content Imaging Assay for Nucleoli Translocation (AID 2283997; active means hit-call score of the fitted dose curve at least 0.9, where 1 is the maximum). The gist of the method: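 An antagonist-mode imaging screen: engineered U2OS (AR-RFP, TIF2-GFP) exposed to 20 uM compound, 0.2% DMSO. Activity reflects nucleolar red fluorescence change relative to DHT baseline.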
Chain of Nucleoli Translocation, AR (gene 367) (P10275 whole entry, looked up): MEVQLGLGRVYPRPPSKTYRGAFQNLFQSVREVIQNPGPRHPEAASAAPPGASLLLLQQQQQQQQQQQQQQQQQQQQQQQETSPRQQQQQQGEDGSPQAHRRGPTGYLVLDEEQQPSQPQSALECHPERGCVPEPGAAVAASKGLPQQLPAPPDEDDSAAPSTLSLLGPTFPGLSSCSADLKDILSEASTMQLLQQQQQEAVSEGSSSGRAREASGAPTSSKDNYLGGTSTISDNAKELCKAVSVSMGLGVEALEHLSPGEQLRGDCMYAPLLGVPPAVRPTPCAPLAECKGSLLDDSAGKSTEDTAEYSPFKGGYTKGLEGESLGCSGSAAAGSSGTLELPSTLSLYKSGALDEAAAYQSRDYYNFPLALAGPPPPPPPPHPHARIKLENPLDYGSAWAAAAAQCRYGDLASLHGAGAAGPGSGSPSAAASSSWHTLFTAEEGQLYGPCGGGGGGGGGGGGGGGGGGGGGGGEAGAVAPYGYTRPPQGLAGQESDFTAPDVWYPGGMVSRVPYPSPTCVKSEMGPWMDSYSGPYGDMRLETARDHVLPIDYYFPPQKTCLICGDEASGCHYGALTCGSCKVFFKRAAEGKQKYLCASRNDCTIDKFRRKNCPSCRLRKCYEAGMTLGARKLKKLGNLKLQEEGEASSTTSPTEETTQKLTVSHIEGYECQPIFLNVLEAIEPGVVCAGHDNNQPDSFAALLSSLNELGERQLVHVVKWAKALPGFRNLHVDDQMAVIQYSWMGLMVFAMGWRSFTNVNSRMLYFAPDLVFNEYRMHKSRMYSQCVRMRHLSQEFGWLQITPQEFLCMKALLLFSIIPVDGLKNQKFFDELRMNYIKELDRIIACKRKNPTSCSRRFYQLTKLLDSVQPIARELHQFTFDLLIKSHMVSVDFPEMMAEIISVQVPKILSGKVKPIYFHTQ

The target is the same in test [16]. The experiment in a line: UPITT_HCI_U2OS_AR_TIF2_Nucleoli_Agonist: University of Pittsburgh U2OS Androgen Receptor-Transcriptional Intermediary Factor 2 (AR-TIF2) Agonism High Content Imaging Assay for Nucleoli Translocation (AID 2283998; active means hit-call score of the fitted dose curve at least 0.9, where 1 is the maximum). The essentials:
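RFP-AR / GFP-TIF2 cells; cpds diluted in serum-free medium; single-point screen 20 uM final (0.2% DMSO), actives confirmed in triplicate; conc-response 0.195–50 uM final (0.5% DMSO). Readout: nucleolar red fluorescence, positive direction vs DMSO.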

The target in test [17] is Ratio of Nucleoli Translocation and Cytoplasm, AR (gene 367) (UniProt P10275). The experiment in a line: UPITT_HCI_U2OS_AR_TIF2_Nucleoli_Cytoplasm_Ratio_Agonist: University of Pittsburgh U2OS Androgen Receptor-Transcriptional Intermediary Factor 2 (AR-TIF2) Agonism High Content Imaging Assay for Ratio of Nucleoli Translocation and Cytoplasm (AID 2284000; active means hit-call score of the fitted dose curve at least 0.9, where 1 is the maximum;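 further: hits raise the red nucleolar to cytoplasm ratio above vehicle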). The gist of the method: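 Primary screen at 20 uM final (0.2% DMSO), then triplicate confirmation and dose-response from 0.195 to 50 uM final (0.5% DMSO). Cells: U2OS with AR-RFP and TIF2-GFP. Endpoint is the nucleoli/cytoplasm red-fluorescence ratio, gain-of-signal vs DMSO.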
Chain of Ratio of Nucleoli Translocation and Cytoplasm, AR (gene 367) (P10275 whole entry, looked up): as above

Test [18] shares this target. The experiment in a line: UPITT_HCI_U2OS_AR_TIF2_Nucleoli_Cytoplasm_Ratio_Antagonist: University of Pittsburgh U2OS Androgen Receptor-Transcriptional Intermediary Factor 2 (AR-TIF2) Antagonism High Content Imaging Assay for Ratio of Nucleoli Translocation and Cytoplasm (AID 2283999; active means hit-call score of the fitted dose curve at least 0.9, where 1 is the maximum;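 further: antagonists lower the DHT-driven ratio of nucleolar to cytoplasmic red signal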). The essentials:
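Read-out is the ratio of nucleolar to cytoplasmic AR-RFP fluorescence, imaged by high-content microscopy in U2OS cells coexpressing TIF2-GFP. Single-point 20 uM screen, triplicate confirmation, then 0.195–50 uM dose response; activity referenced to DHT baseline.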

Test [19] is described as follows: CCTE_Harrill_HTTr_Viability_MCF7: CCTE's 6-hour Cell Viability Assessment for the High-Throughput Transcriptomics (HTTr) Platform, in MCF-7 cells cultured in DMEM + 10% fetal bovine serum, Harrill Lab (AID 2284010). The essentials: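 PI exclusion, high-content imaging; 8-pt dilution series, 6 h exposure; bidirectional fit vs DMSO (neg. ctrl/baseline); gain of signal = loss of membrane integrity.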

Test [20] has as its target Estrogen receptor (Homo sapiens) (UniProt P03372). The experiment in a line: CCTE_Deisenroth_AIME_96WELL_LUC_Active: CCTE's 96-well Estrogen Receptor Transactivation Assay with AIME metabolic competence (ERTA luciferase; metabolism positive), Deisenroth Lab (AID 2284023; active means hit-call score of the fitted dose curve at least 0.9, where 1 is the maximum). The gist of the method: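 Metabolism-positive mode: induced rat hepatic S9 in alginate microspheres conditions test solutions (0.002 - 200 uM, 10 points) for 2 hours. VM7Luc4E2 ER luciferase reporter cells then exposed 24 h; positive-direction fit against 17beta-estradiol, n=4 typical.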

Results filed as inconclusive are left out. Activity calls are given as the source filed them. How the source made its calls, unless noted: active means hit-call score of the fitted dose curve at least 0.9, where 1 is the maximum; inactive means score below 0.9.

Chain of Estrogen receptor (Homo sapiens) (P03372 whole entry, looked up): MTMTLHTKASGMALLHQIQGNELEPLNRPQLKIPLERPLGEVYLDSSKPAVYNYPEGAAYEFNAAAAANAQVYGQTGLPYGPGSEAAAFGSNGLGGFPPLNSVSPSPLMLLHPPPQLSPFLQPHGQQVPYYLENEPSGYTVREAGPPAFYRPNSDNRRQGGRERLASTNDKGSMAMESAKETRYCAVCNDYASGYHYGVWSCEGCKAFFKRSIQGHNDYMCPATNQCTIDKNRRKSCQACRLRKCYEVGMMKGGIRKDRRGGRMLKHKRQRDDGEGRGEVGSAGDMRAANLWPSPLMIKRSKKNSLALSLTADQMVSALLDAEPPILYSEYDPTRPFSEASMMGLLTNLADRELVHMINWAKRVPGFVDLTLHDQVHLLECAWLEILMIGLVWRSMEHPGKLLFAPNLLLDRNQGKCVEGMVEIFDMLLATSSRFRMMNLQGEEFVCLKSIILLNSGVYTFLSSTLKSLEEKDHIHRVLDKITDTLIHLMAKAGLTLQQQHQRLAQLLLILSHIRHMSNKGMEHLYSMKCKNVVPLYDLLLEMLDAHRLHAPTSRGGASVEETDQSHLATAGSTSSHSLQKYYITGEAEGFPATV

For the compound `C1CNCCN1`, the outcome in [1], in test [2], in test [3], in test [4], in [5] and in test [6] was inactive. The compound was called inactive in test [7], in test [8], in test [9], in test [10], in [11] and in test [12]. Besides, in test [13], the call was inactive.
For `CCCC(C)C(=O)OCC` (configuration not stated), the result in test [1], in test [14], in [3], in test [4], in test [5] and in test [6] was inactive. Moreover, the outcome in test [7], in test [8], in [9], in [10], in test [11] and in [12] was inactive. The call in [13] was inactive.
Consider `CCCCC(CC)COC(=O)/C=C/c1ccc(OC)cc1` (configuration not stated), for which the compound was called inactive in test [15], in [16] and in test [17].
As for `Oc1ccc(-c2ccccc2)c(Cl)c1`, the AC50 (usually the concentration giving half of the maximal activity seen) is 13.8 µM (active) in [15] and 13.4 µM (active) in test [16]. Moreover, the outcome in [18], in test [17] and in test [2] was inactive.
`N#Cc1ccc(C(c2ccc(C#N)cc2)n2cncn2)cc1`: the call in [15], in test [16], in test [17], in test [19] and in test [14] was inactive.
On to `C=C1C[C@H]2[C@@H]3C=C(C)C4=CC(=O)CC[C@]4(C)[C@H]3CC[C@]2(C)[C@@]1(OC(C)=O)C(C)=O`, for which the AC50 was 0.0947 µM (active) in [15] and 4 µM (active) in test [16]. Also, the outcome in [18], in [17] and in test [2] was inactive.
Turning to `CC(CCC(=O)O)(c1ccc(O)cc1)c1ccc(O)cc1`, the compound was called inactive in test [1], in test [3], in [4], in test [5], in test [6] and in [7]. In addition, the compound was classed as inactive in [8], in test [9], in [10], in test [11], in test [12] and in test [13].
Consider `CC(=O)OCc1ccccc1`, for which the call in test [15], in test [16], in test [18], in test [17], in test [19] and in test [2] was inactive.
For `Oc1ccc(/C=C/c2cc(O)cc(O)c2)cc1`, the AC50 in test [15] was 5.07 µM (active); in test [20], 4.94 µM (active). The result in test [18] was inactive.
Take `COc1ccc(C(=O)c2ccccc2)c(O)c1`: the AC50 in [15] was 50 µM (active); in [20], 12.6 µM (active). For the same compound, the outcome in test [18], in test [14] and in test [2] was inactive.
Turning to `CC(C)C(=O)OCCc1ccccc1`, the compound was classed as inactive in [1], in test [3], in test [4], in [5], in [6] and in test [7]. Moreover, the result in test [8], in test [9], in test [10], in test [12] and in [13] was inactive. Further, the AC50 in test [11] was 0.0213 µM (active).
